The source of these data is PubChem BioAssay (NCATS).

SMILES strings stand for the structures. Several values for one entry are separate records, joined by “and”; a condition that tells them apart may be missing. Equal values may be shown once. Results filed as inconclusive are left out. Some compounds were tested as several samples or in several runs, with calls that do not always agree. Activity calls are given as the source filed them. Unless noted, calls follow the shape of the dose curve; as a rule, active = well fitted curve in the direction sought with a large enough effect; inconclusive = small, poorly fitted or top-dose-only effect, or another doubt; inactive = no such curve, though single readings can be large; an effect the other way counts as inactive or inconclusive.

Assay [1] is described as follows: qHTS Assay for Identifying Gametocytocidal Compounds (AID 743244).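 Also: % is scaled to controls: 0 for no effect and ±100 for the full control effect; actives lower the fluorescent signal which means gametocytes are killed.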 The settings on record: P. falciparum 3D7 stage III-V gametocytes, alamarBlue, 72 h; max response: stronger effect = lower value. In short, it runs like this: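 A resazurin-based viability read-out was applied to mature P. falciparum gametocytes: 72 h compound treatment, then 24 h dye incubation, with falling fluorescence signalling gametocytocidal effect.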
(In general: In qHTS, concentration-response curves come from the screen itself.)

Assay [2] is described as follows: qHTS profiling of the MIPE4 collection as inhibitors of Plasmodium falciparum (3D7) proliferation (AID 743344; call rule not given here;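 also: scaled between DMSO vehicle wells and 0.29 µM artemisinin as full inhibition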). The conditions noted are these: P. falciparum 3D7 in erythrocytes, SYBR Green DNA fluorescence, 72 h; at 28.5 µM (top of the series) unless noted. A digest of the protocol:
(§1)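 Erythrocytes infected with P. falciparum (0.3% parasitemia, 2.5% hematocrit) incubated with compounds 72 h at 37 C, 5% CO2. Lysis with saponin/Triton buffer containing SYBR Green I, overnight at room temperature in the dark; DNA fluorescence (485/535 nm) normalised to 0.29 uM artemisinin and DMSO.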

Assay [3] can be described thus: qHTS profiling of the MIPE4 collection as inhibitors of Plasmodium falciparum (DD2) proliferation (AID 743345; call rule not given here). The conditions noted are these: P. falciparum Dd2 in erythrocytes, SYBR Green DNA, 72 h; at 28.5 µM (top of the series) unless noted. A digest of the protocol:
as §1

Assay [4] can be described thus: qHTS profiling of the MIPE4 collection as inhibitors of Plasmodium falciparum (DD2) proliferation (Rep 2) (AID 743346; call rule not given here). The conditions noted are these: P. falciparum Dd2 in erythrocytes, SYBR Green DNA, 72 h; at 28.5 µM (top of the series) unless noted. A digest of the protocol:
as §1

Assay [5] can be described thus: qHTS profiling of the MIPE4 collection as inhibitors of Plasmodium falciparum (HB3) proliferation (AID 743347; call rule not given here;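 also: plate controls were DMSO vehicle wells for no effect and artemisinin wells for full effect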). The conditions noted are these: P. falciparum HB3 in erythrocytes, SYBR Green DNA, 72 h; at 28.5 µM (top of the series) unless noted. A digest of the protocol:
as §1

The nature of assay [6]: High-throughput drug toxicity screening in the BPDCN cell line Gen2.2 (AID 1224824; call rule not given here;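 also: cells exposed to compounds for 48 h before reading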). The settings on record: Gen2.2 BPDCN cells; at 45.8 µM (top of the series) unless noted. A digest of the protocol: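 Gen2.2 cells (500/well) in phenol red-free RPMI with 10% FBS were exposed to compounds for 48 h at 37 °C, 5% CO2. Viability was read by CellTiter-Glo luminescence and normalized to DMSO (100%) and 9.2 uM bortezomib (0%).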

Assay [7] is described as follows: High-throughput drug toxicity screening in the BPDCN cell line Cal-1 (AID 1224825; call rule not given here). The conditions noted are these: Cal-1 BPDCN cell viability, qHTS; at 45.8 µM (top of the series) unless noted. In short, it runs like this:
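500 Cal-1 cells/well, RPMI + glutamine + 10% FBS (phenol red-free); cpd added by pin tool; 48 h, 37C, 5% CO2; CTG 15 min RT, lumi read. Normalised: DMSO 100%, bortezomib 9.2 uM 0%.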

Assay [8] is described as follows: qHTS assay for measurement of the activity of small molecule inhibitors on Zika virus induced Caspase-3 activity in human iPSC derived neural progenitor cells (hNPCs) (AID 1224857). Also: nearly all actives have a fitted effect of over 65% in size. Also: potency is read from the fitted curve at half-maximal effect. In short, it runs like this:
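Quantitative HTS format: human iPSC neural progenitors, 1 h compound pretreatment, ZIKV 2 FFU/cell for 6 h at 37 C. Percent inhibition derived from luminescent caspase-3/7 signal between uninfected and infected controls.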

Assay [9] can be described thus: qHTS assay for measurement of the activity of small molecule inhibitors on Zika virus induced Caspase-3 activity in human astrocytoma cells (AID 1224859). Also: potency is read from the fitted curve at half-maximal effect. A digest of the protocol: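 Readout is luminescence from Caspase-Glo 3/7 added after a 6 h ZIKV infection (2 FFU/cell) of compound-pretreated (1 h) SNB-19 cells; data expressed as % inhibition versus uninfected and infected wells.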

Assay [10] is described as follows: qHTS Screen of the MIPE 4.0 Collection Against Ewings Sarcoma (TC71) (AID 1259253). Also: nearly all actives have a fitted effect of over 40% in size. Also: potency is read from the fitted curve at half-maximal effect. In short, it runs like this: (§2)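 CellTiter-Glo luminescence after 48 h compound exposure (titration) gave viability; percent activity used DMSO-treated cells as no inhibition and medium-only wells as full inhibition. Cells grown in RPMI/5% FBS, dosed 4 h post-seeding.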
Assay [11] is described as follows: qHTS profiling for inhibitors of Plasmodium falciparum (3D7) proliferation (AID 743322).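 Also: infected erythrocytes exposed to compound for 72 h before lysis; 100% = DMSO vehicle wells and 0% = 0.29 µM artemisinin.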 The conditions noted are these: P. falciparum 3D7 proliferation; at 28.7 µM (top of the series) unless noted. A digest of the protocol:
as §1

Assay [12] is described as follows: qHTS profiling for inhibitors of Plasmodium falciparum (DD2) proliferation (AID 743323; call rule not given here). The conditions noted are these: lower = more inhibition; at 28.7 µM (top of the series) unless noted. In short, it runs like this:
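Parasite proliferation measured via DNA-dye fluorescence, as uninfected erythrocytes lack DNA. Cultures at 0.3% parasitemia and 2.5% hematocrit incubated 72 h with compound; signal scaled between vehicle and 0.29 uM artemisinin wells.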

Assay [13] can be described thus: qHTS Screen of the MIPE 4.0 Collection Against Ewings Sarcoma (EW8) (AID 1259255).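 Also: 100% = DMSO-treated cells and 0% = medium-only wells without cells; nearly all actives have a fitted effect of over 35% in size.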 A digest of the protocol:
as §2

Assay [14] concerns the target T1, Hexokinase-4 (Homo sapiens) + Glucokinase regulatory protein (Homo sapiens) (UniProt P35557+Q14397). Put plainly: qHTS assay for inhibitors of recombinant human GCK-GKRP interaction: Diaphorase-coupled assay (AID 743205). In short, it runs like this: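 GST-GCK (10 nM) with FLAG-GKRP (10 nM), 5 mM glucose and 0.4 mM ATP in pH 7.6 Hepes; compounds preincubated 20 min with substrate. G6PDH/diaphorase coupling converts resazurin to resorufin, read kinetically (ex 525/em 590 nm) for 30 min.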

The target of assay [15] is T1, Hexokinase-4 (Homo sapiens) + Glucokinase regulatory protein (Homo sapiens). The assay is described as follows: qHTS assay for inhibitors of recombinant human GCK-GKRP interaction: ADP-Glo assay (AID 743206).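 Also: plate controls were DMSO plus enzyme for no effect and no enzyme for full effect.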 In short, it runs like this: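 GST-GCK and FLAG-GKRP (15 nM each in the dispensed mix, with 2 uM S6P) react with 0.4 mM ATP and 5 mM glucose (final) in Hepes pH 7.6 for 60 min at room temperature. ADP is measured by ADP-Glo luminescence.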

The target is the same in assay [16]. Put plainly: qHTS assay for inhibitors of recombinant human GCK-GKRP interaction: HTRF assay (AID 743207).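 Also: 0% = DMSO with GCK present and -100% = DMSO wells lacking GCK.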 A digest of the protocol:
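GST-GCK and FLAG-GKRP (5 nM each) were combined with 2 uM S6P in pH 7.1 Hepes/MgCl2/KCl/DTT buffer, then compound and anti-FLAG XL665/anti-GST K antibodies were added. After 60 min at room temperature, HTRF 665/615 nm emission was read.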

T1 sequence (P35557 whole entry, looked up): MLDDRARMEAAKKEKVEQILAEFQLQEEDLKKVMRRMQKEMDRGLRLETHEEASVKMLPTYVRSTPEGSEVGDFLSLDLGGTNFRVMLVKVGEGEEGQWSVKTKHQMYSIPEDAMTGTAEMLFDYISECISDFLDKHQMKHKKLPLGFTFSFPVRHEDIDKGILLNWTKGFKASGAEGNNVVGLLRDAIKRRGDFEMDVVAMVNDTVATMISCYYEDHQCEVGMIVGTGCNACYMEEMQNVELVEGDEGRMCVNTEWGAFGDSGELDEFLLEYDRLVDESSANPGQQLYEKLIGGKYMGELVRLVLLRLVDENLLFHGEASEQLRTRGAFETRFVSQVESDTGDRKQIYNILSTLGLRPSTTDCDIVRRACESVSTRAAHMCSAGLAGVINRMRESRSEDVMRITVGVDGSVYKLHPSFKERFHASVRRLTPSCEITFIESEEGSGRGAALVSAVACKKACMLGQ
T1 sequence (Q14397 whole entry, looked up): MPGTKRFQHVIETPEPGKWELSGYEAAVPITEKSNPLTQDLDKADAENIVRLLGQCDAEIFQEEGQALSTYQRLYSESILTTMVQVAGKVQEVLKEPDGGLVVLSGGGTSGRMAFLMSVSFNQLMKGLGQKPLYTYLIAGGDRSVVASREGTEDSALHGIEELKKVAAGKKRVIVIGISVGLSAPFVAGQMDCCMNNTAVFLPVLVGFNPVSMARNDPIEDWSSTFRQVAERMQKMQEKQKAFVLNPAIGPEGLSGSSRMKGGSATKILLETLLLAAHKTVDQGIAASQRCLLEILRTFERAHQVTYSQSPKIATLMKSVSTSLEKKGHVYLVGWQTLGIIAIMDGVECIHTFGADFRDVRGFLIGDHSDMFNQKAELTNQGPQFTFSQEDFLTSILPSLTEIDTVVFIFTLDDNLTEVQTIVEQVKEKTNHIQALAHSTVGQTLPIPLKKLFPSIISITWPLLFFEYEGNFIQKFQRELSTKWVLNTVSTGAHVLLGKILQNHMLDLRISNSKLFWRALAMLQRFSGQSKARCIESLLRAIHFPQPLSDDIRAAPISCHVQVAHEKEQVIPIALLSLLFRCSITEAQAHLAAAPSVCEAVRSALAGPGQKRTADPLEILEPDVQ

In the case of `CC[C@]1(O)C[C@H]2CN(CCc3c([nH]c4ccccc34)[C@@](C(=O)OC)(c3cc4c(cc3OC)N(C=O)[C@H]3[C@@](O)(C(=O)OC)[C@H](OC(C)=O)[C@]5(CC)C=CCN6CC[C@]43[C@@H]65)C2)C1`, the max response in [1] is 24.7% (inactive). The compound further displayed a parasite growth, % of DMSO control in assay [2] of 19.3%. For the same compound, in assay [3], the parasite growth remaining, % of DMSO control (lower = more inhibition) turned out to be 18%. Also, the parasite growth, % of control (lower = inhibition) in assay [4] turned out to be 19.1%. Besides, the growth, % of control in assay [5] is 5.89%. The cell viability, % of control (lower = more cytotoxic) in assay [6] was found to be 10.7%. For the same compound, the viability (% of control) in [7] is 10.9%. Further, the Potency result in [8] and in assay [9] was “inactive” in each case. Besides, the Potency in assay [10] is 0.0033 µM (active).

With `Cc1ccc(NC(=O)c2ccc(CN3CCN(C)CC3)cc2)cc1Nc1nccc(-c2cccnc2)n1`, the remaining parasite growth % (stronger effect = lower value) in assay [11] was found to be 1.04%. This compound yielded an activity, percent of control in assay [12] of 7.63%. The same compound displayed a parasite growth, % of DMSO control in assay [2] of 6.13%. Also, the parasite growth remaining, % of DMSO control (lower = more inhibition) in [3] is 10.8%. The compound also came in with a parasite growth, % of control (lower = inhibition) in assay [4] of 24.1%. Moreover, the growth, % of control in assay [5] amounted to 4.5%. For the same compound, the cell viability, % of control (lower = more cytotoxic) in [6] amounted to 308%. For the same compound, the viability (% of control) in assay [7] came out at 81%. The Potency entry in assay [8] and in [9] was “inactive” each time.

On to `CC(C)c1ccc2oc3nc(N)c(C(=O)O)cc3c(=O)c2c1`, for which the max response in assay [1] was 20.5% (inactive). The same compound showed a parasite growth, % of DMSO control in assay [2] of 54.7%. This compound displayed a parasite growth remaining, % of DMSO control (lower = more inhibition) in assay [3] of 91.1%. In assay [4], this compound registered a parasite growth, % of control (lower = inhibition) of 71.7%. The growth, % of control in [5] is 74%. Besides, in assay [6], the cell viability, % of control (lower = more cytotoxic) was determined as 98.6%. In addition, the viability (% of control) in assay [7] was found to be 97.4%. Also, the Potency in assay [8] was 1.66 µM (active) and inactive; in [9], 1.32 µM (active) and inactive.

As to `CC(C)[C@H](N)C(=O)OCCOCn1cnc2c(=O)[nH]c(N)nc21`, in assay [1], the max response is 18.3% (inactive). In assay [2], this compound came in with a parasite growth, % of DMSO control of 102%. Besides, in [6], the cell viability, % of control (lower = more cytotoxic) was 57%. For the same compound, the viability (% of control) in assay [7] came out at 28.8%. Also, the Potency result in assay [8], in [9], in assay [10] and in assay [13] was “inactive” in each case.

Consider `CC(C)c1ccc2c(c1)c(SC(C)(C)C)c(CC(C)(C)C(=O)O)n2Cc1ccc(Cl)cc1`, for which the outcome in assay [14], in [15] and in assay [16] was inactive. Further, the max response in assay [1] was 14.3% (inactive) and 21.6% (inactive). For the same compound, the remaining parasite growth % (stronger effect = lower value) in assay [11] amounted to 39.7%. The compound further returned an activity, percent of control in [12] of 27.3%. Also, in assay [2], the parasite growth, % of DMSO control was 21.7%. The parasite growth remaining, % of DMSO control (lower = more inhibition) in [3] was 42.3%. Moreover, the parasite growth, % of control (lower = inhibition) in assay [4] is 22%. The growth, % of control in [5] is 11.8%. Also, the cell viability, % of control (lower = more cytotoxic) in [6] was 111%. The viability (% of control) in assay [7] is 119%. For the same compound, the Potency entry in assay [8] and in assay [9] was “inactive” throughout. Besides, the Potency in assay [10] is 20.9 µM (active).
